# High-throughput results (PubChem)
# MITF TRPM1 inh – MITF TRPM1 promoter inhibition in SK-MEL-5 cells | SK-MEL-5 TRPM1 promoter luciferase, 24 h | inhibition, % at 12.5 µM | actives 0.83% (n = 330,000);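 active = mean inhibition across replicates of 60% or more, whatever share of single replicates reaches that level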
# EWS-Fli inh – inhibitors of EWS/Fli oncoprotein transcriptional activity. A673 NR0B1-luciferase reporter, viability-normalised. inhibition, % at 12.6 µM. actives 0.67% (n = 350,000). AID 651661;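 active = mean inhibition of at least 50% after viability correction, with every replicate also passing that limit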;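 also: firefly luciferase signal divided by Alamar Blue viability fluorescence both relative to DMSO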
# PGC1a acetyl inh – modulators of PGC1a acetylation; U2OS PGC1a acetylation, AlphaScreen anti-acetyl-lysine; with virally co-expressed GCN5 acetyltransferase; inhibition, % at 15.6 µM; actives 0.17% (n = 350,000); AID 651687;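 active = every replicate shows inhibition of at least 40%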
# LGR2 antag – inhibitors of bursicon-induced Drosophila LGR2 receptor cAMP signaling; actives 0.35% (n = 380,000); AID 720647; HEK293 LGR2, CRE-luciferase, bursicon-stimulated, 4 h; inhibition, % at 9.99 µM;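 active = drop in luminescence signal, shown as inhibition above about 50% in the replicate tests, limit read from the data, passing the limit was not always enough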;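 also: agonist challenge used bursicon conditioned medium at about half maximal strength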
# LMP1 NFkB inh – inhibitors of Epstein-Barr LMP1-induced NF-kappaB reporter | LMP1-induced NF-kappaB luciferase reporter cells, luminescence | inhibition, % at 12.5 µM | actives 0.69% (n = 350,000) | AID 504558; in the data active = inhibition above about 41%
# PAX8 reporter – PAX8 transcriptional activity inhibition; RMG-I TPO-luciferase reporter, SteadyGlo, 24 h; inhibition, % at 12.6 µM; actives 1.2% (n = 360,000); AID 652154;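 active = mean replicate inhibition at least 60% with every replicate also reaching 60%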;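 also: luciferase light reporting Pax8 driven TPO promoter activity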
# Hits are given with their value; – = inactive; ? = inconclusive; · = no result given; ! = a repeat was not active. Compounds with a hit are over-represented: about 2.2% of the library has one in this group of screens.
SMILES,MITF TRPM1 inh,EWS-Fli inh,PGC1a acetyl inh,LGR2 antag,LMP1 NFkB inh,PAX8 reporter
CS(=O)(=O)N1C[C@@H]2N[C@H](C1)[C@@H]2c1ccc(-c2ccccc2)cc1,·,–,–,–,·,76
O=C(O)Cc1ccc(NC(=O)c2ccc(NC(=O)c3ccco3)cc2)cc1,–,·,–,·,–,·
O=C(c1nnsc1S(=O)(=O)c1ccc(Cl)cc1)N1CCOCC1,73.4,–,·,102.1,–,93.4
COc1ccc(S(=O)(=O)N(C)C[C@@H]2OCCCC[C@H](C)Oc3ccc(NS(=O)(=O)c4ccccc4)cc3C(=O)N([C@@H](C)CO)C[C@H]2C)cc1,·,–,–,–,·,–
O=C(Nc1ccccc1)N1C[C@@H]2N[C@H](C1)C2c1ccc(-c2ccccc2)cc1 (some centres undefined),·,–,–,–,·,–
COc1ccc(OC)c(NC2c3ncccc3C(=O)N2Cc2ccco2)c1 (centres undefined),–,–,–,–,–,·
Cn1c(-c2ccccc2)cnc1SCC(=O)N1CCCc2ccccc21,–,–,·,–,–,–
Fc1ccc(-c2ccc(C3[C@@H]4CN(Cc5ccccc5)C[C@H]3N4)cc2)cc1 (some centres undefined),·,–,–,–,·,74!
Clc1ccc(-c2nc(-c3ccccn3)no2)cc1Cl,–,·,–,·,–,·
CC1(C)CC(=O)C2=C(C1)OC1=C(C(=O)CC(C)(C)C1)C2c1ccc(O)c([N+](=O)[O-])c1,–,–,·,–,–,–
COC(CNC(=O)c1ccc(N2CCC3(CC2)OCCO3)c([N+](=O)[O-])c1)OC,–,–,·,·,51.1,–
C/C(=N\NC(=O)c1cc(-c2cccs2)nc2ccccc12)c1ccccn1,88,–,–,·,72,79
CCCN(C)C[C@@H]1Oc2ncc(C#CCN(C)C)cc2C(=O)N([C@H](C)CO)C[C@@H]1C,·,–,–,–,·,·
COc1ccc(S(=O)(=O)/N=C2/NC(=O)/C(=C\c3ccco3)S2)cc1,–,·,·,–,–,–
Cc1ccc(-c2ccc3c(c2)O[C@@H](CN(C)S(C)(=O)=O)[C@@H](C)CN([C@@H](C)CO)S3(=O)=O)cc1,·,–,–,–,·,·
COc1ccc2nc(NC(=O)c3ccccc3F)sc2c1,–,–,–,63.1,–,–
CCC(=O)Nc1ccccc1Sc1ncnc2scc(-c3ccccc3)c12,–,·,·,–,–,–
COc1ccccc1-c1nc(-c2ccccn2)no1,–,73,–,78,62,–
C[C@@H]1CN([C@H](C)CO)C(=O)c2cc(NS(=O)(=O)c3ccc(Cl)cc3)ccc2O[C@@H](C)CCCCO[C@@H]1CN(C)C(=O)C1CCCCC1,·,–,–,–,·,64
Cc1sc2ncnc(Sc3nnnn3-c3ccccc3)c2c1C,69,·,–,66,–,·
CCCN(CC(=O)Nc1ccccc1C)C(=O)COc1c(C)cccc1C,–,–,–,–,–,–
C[C@@H]1CCCCO[C@@H](CN(C)Cc2ccc(C(F)(F)F)cc2)[C@H](C)CN([C@@H](C)CO)C(=O)c2cc(NS(=O)(=O)c3cccs3)ccc2O1,·,–,–,–,·,?
CC1CCN(c2ccc(NC(=O)c3ccc([N+](=O)[O-])o3)cc2)CC1,81.4,–,–,–,–,–
CCCC#Cc1ccc([C@H]2[C@H]3CN(S(=O)(=O)Cc4ccccc4)CC(=O)N3[C@H]2CO)cc1,·,–,–,–,·,·
COCC#Cc1cnc2c(c1)C(=O)N([C@@H](C)CO)C[C@H](C)[C@H](CN(C)C)O2,·,–,–,–,·,·
SMILES,MITF TRPM1 inh,EWS-Fli inh,PGC1a acetyl inh,LGR2 antag,LMP1 NFkB inh,PAX8 reporter
COc1cc2c(c(OC)c1OC)-c1ccc(OC)c(=O)cc1C(NC(C)=O)CC2 (centres undefined),66,64,–,–,–,96
C[C@@H]1CN([C@H](C)CO)C(=O)c2cc(NC(=O)CCCCCC(=O)Nc3ccccc3N)ccc2O[C@@H](C)CCCCO[C@H]1CN(C)Cc1ccc(Cl)c(Cl)c1,·,–,–,–,·,80
CC(C)Cc1nnc(NC(=O)c2ccc(N3CCCC3=O)cc2)s1,–,–,–,–,–,–
Cc1[nH]nc2nc(SCC(=O)NC3CCCCC3)n(-c3ccc(Br)cc3)c(=N)c12,–,·,·,–,–,109
CCn1c(CCNC(=O)c2ccc(OC)cc2)nnc1SCc1ccc(Cl)c(Cl)c1,–,·,–,–,–,–
O=C(C[C@H]1C[C@@H]2c3cc(NC(=O)Nc4ccc(C(F)(F)F)cc4)ccc3O[C@@H]2[C@@H](CO)O1)NCCc1ccccc1,·,–,–,–,·,99
Cc1ccccc1N=CC=C1OC(C)(C)C(C)(C)O1,–,–,·,–,–,79
CCCc1ccc(-c2cc(C(=O)NN3CCOCC3)c3ccccc3n2)cc1,–,·,–,–,–,·
Cc1ccc(S(=O)(=O)N(C)C[C@@H]2OCCCC[C@H](C)Oc3ccc(NS(=O)(=O)c4ccccc4)cc3C(=O)N([C@H](C)CO)C[C@H]2C)cc1,·,–,–,–,·,72
COc1cc(Nc2ncc3c(n2)CCN(C(=O)Nc2ccc(C(C)C)cc2)C3)cc(OC)c1OC,·,–,·,–,·,64.7
CC(C)n1cnc2c(Nc3cccc(Cl)c3)nc(NCCCO)nc21,–,–,–,–,–,–
Cc1ccc(CCNC(=O)c2ccc(NC3=NC4CS(=O)(=O)CC4S3)cc2)cc1 (centres undefined),–,–,–,–,–,–
C[C@H]1CN([C@@H](C)CO)C(=O)c2cccc(NC(=O)c3cnccn3)c2O[C@@H]1CN(C)CC1CC1,·,–,–,–,·,·
O=C(c1ccc(F)cc1)N1CCCCN2[C@H](C1)[C@@H](c1ccc(/C=C/c3ccccc3)cc1)[C@@H]2CO,·,–,–,–,·,–
C[C@@H]1CN([C@@H](C)CO)C(=O)Cc2cc(NS(=O)(=O)c3ccc(Cl)cc3)ccc2O[C@H]1CN(C)Cc1ccc(Cl)c(Cl)c1,·,–,–,–,·,85.7
O=C(Nc1nc2cc3c(cc2s1)OCO3)C1=COCCO1,83,80,·,·,73,–
C[C@@H]1CN([C@H](C)CO)C(=O)CCCn2cc(nn2)CO[C@@H]1CN(C)Cc1cccc2c1OCCCO2,·,–,–,–,·,–
O=C(N/N=C\c1cc(Br)cs1)c1ccncc1,–,–,–,–,–,–
C/C=C/c1cnc2c(c1)C(=O)N([C@@H](C)CO)C[C@H](C)[C@@H](CN(C)Cc1ccccc1)O2,·,–,–,–,·,·
